Laboratory results taken from the supplement of paper PMC4466140.

What was measured:
Assay in all cases: SPOT peptide array binding signal intensity (averaged, normalized) (arbitrary units (background-subtracted, floor 0; scale differs between SH3 domains)); higher = stronger binding of the SH3 domain to the peptide
AgAbp1 = molecular target: AgAbp1
How it was run: (§1)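 Peptides were synthetic 15-mers on cellulose membranes, with every cysteine replaced by serine. They were incubated overnight at 4°C with GST-SH3 domains from four yeast species at 10 μg/ml in TBS-based blocking buffer. Binding signal, the replicate-averaged normalized and background-subtracted spot intensity, is in arbitrary units that differ between domains.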

AgBbc1 = molecular target: AgBbc1
How it was run: as §1

AgBem1-D1 = molecular target: AgBem1-D1
How it was run: as §1

AgBzz1-D1 = molecular target: AgBzz1-D1
How it was run: as §1

AgBzz1-D2 = molecular target: AgBzz1-D2
How it was run: as §1

AgCyk3 = molecular target: AgCyk3
How it was run: as §1

AgFus1 = molecular target: AgFus1
How it was run: as §1

AgHof1 = molecular target: AgHof1
How it was run: as §1

AgHse1 = molecular target: AgHse1
How it was run: as §1

AgLsb1 = molecular target: AgLsb1
How it was run: as §1

AgLsb4 = molecular target: AgLsb4
How it was run: as §1

AgMyo5 = molecular target: AgMyo5
How it was run: as §1

AgNbp2 = molecular target: AgNbp2
How it was run: as §1

AgRvs167 = molecular target: AgRvs167
How it was run: as §1

AgSho1 = molecular target: AgSho1
How it was run: as §1

AgSla1-D1-D2 = molecular target: AgSla1-D1-D2
How it was run: as §1

AgSla1-D3 = molecular target: AgSla1-D3
How it was run: as §1

CaAbp1-D1 = molecular target: CaAbp1-D1
How it was run: as §1

CaAbp1-D2 = molecular target: CaAbp1-D2
How it was run: as §1

CaBbc1 = molecular target: CaBbc1
How it was run: as §1

CaBem1-D1 = molecular target: CaBem1-D1
How it was run: as §1

CaBzz1-D1 = molecular target: CaBzz1-D1
How it was run: as §1

CaBzz1-D2 = molecular target: CaBzz1-D2
How it was run: as §1

CaCyk3 = molecular target: CaCyk3
How it was run: as §1

CaFus1 = molecular target: CaFus1
How it was run: as §1

CaHof1 = molecular target: CaHof1
How it was run: as §1

CaHse1 = molecular target: CaHse1
How it was run: as §1

CaLsb1 = molecular target: CaLsb1
How it was run: as §1

CaLsb4 = molecular target: CaLsb4
How it was run: as §1

CaMyo5 = molecular target: CaMyo5
How it was run: as §1

CaNbp2 = molecular target: CaNbp2
How it was run: as §1

CaRvs167 = molecular target: CaRvs167
How it was run: as §1

CaRvs167-3 = molecular target: CaRvs167-3
How it was run: as §1

CaSho1 = molecular target: CaSho1
How it was run: as §1

CaSla1-D1-D2 = molecular target: CaSla1-D1-D2
How it was run: as §1

CaSla1-D3 = molecular target: CaSla1-D3
How it was run: as §1

ScAbp1 = molecular target: ScAbp1
How it was run: as §1

ScBbc1 = molecular target: ScBbc1
How it was run: as §1

ScBem1-D1 = molecular target: ScBem1-D1
How it was run: as §1

ScBzz1-D1 = molecular target: ScBzz1-D1
How it was run: as §1

ScBzz1-D2 = molecular target: ScBzz1-D2
How it was run: as §1

ScCyk3 = molecular target: ScCyk3
How it was run: as §1

ScFus1 = molecular target: ScFus1
How it was run: as §1

ScHof1 = molecular target: ScHof1
How it was run: as §1

ScHse1 = molecular target: ScHse1
How it was run: as §1

ScLsb1 = molecular target: ScLsb1
How it was run: as §1

ScLsb2 = molecular target: ScLsb2
How it was run: as §1

ScLsb3 = molecular target: ScLsb3
How it was run: as §1

ScLsb4 = molecular target: ScLsb4
How it was run: as §1

ScMyo3 = molecular target: ScMyo3
How it was run: as §1

ScMyo5 = molecular target: ScMyo5
How it was run: as §1

ScNbp2 = molecular target: ScNbp2
How it was run: as §1

ScPex13 = molecular target: ScPex13
How it was run: as §1

ScRvs167 = molecular target: ScRvs167
How it was run: as §1

ScSho1 = molecular target: ScSho1
How it was run: as §1

ScSla1-D1-D2 = molecular target: ScSla1-D1-D2
How it was run: as §1

ScSla1-D3 = molecular target: ScSla1-D3
How it was run: as §1

SpAbp1-D1 = molecular target: SpAbp1-D1
How it was run: as §1

SpBbc1 = molecular target: SpBbc1
How it was run: as §1

SpBzz1-D1 = molecular target: SpBzz1-D1
How it was run: as §1

SpBzz1-D2 = molecular target: SpBzz1-D2
How it was run: as §1

SpCyk3 = molecular target: SpCyk3
How it was run: as §1

SpHof1 = molecular target: SpHof1
How it was run: as §1

SpHof1-2 = molecular target: SpHof1-2
How it was run: as §1

SpHof1-3 = molecular target: SpHof1-3
How it was run: as §1

SpHse1 = molecular target: SpHse1
How it was run: as §1

SpLsb1 = molecular target: SpLsb1
How it was run: as §1

SpLsb4 = molecular target: SpLsb4
How it was run: as §1

SpMyo1 = molecular target: SpMyo1
How it was run: as §1

SpNbp2 = molecular target: SpNbp2
How it was run: as §1

SpPex13 = molecular target: SpPex13
How it was run: as §1

SpRvs167 = molecular target: SpRvs167
How it was run: as §1

SpSla1-D1-D2 = molecular target: SpSla1-D1-D2
How it was run: as §1

SpSla1-D3 = molecular target: SpSla1-D3
How it was run: as §1

Binder: KRRTSLFPWLHKPGI
- SPOT peptide array binding signal intensity (AgAbp1): 14
- SPOT peptide array binding signal intensity (AgBbc1): 19.2
- SPOT peptide array binding signal intensity (AgBem1-D1): 13
- SPOT peptide array binding signal intensity (AgBzz1-D1): 15
- SPOT peptide array binding signal intensity (AgBzz1-D2): 17
- SPOT peptide array binding signal intensity (AgCyk3): 4
- SPOT peptide array binding signal intensity (AgFus1): 202
- SPOT peptide array binding signal intensity (AgHof1): 14
- SPOT peptide array binding signal intensity (AgHse1): 1230
- SPOT peptide array binding signal intensity (AgLsb1): 1
- SPOT peptide array binding signal intensity (AgLsb4): 53
- SPOT peptide array binding signal intensity (AgMyo5): ≤ 0
- SPOT peptide array binding signal intensity (AgNbp2): 196
- SPOT peptide array binding signal intensity (AgRvs167): 2.33
- SPOT peptide array binding signal intensity (AgSho1): 23
- SPOT peptide array binding signal intensity (AgSla1-D1-D2): 297
- SPOT peptide array binding signal intensity (AgSla1-D3): 5.5
- SPOT peptide array binding signal intensity (CaAbp1-D1): 736
- SPOT peptide array binding signal intensity (CaAbp1-D2): 682
- SPOT peptide array binding signal intensity (CaBbc1): 53.2
- SPOT peptide array binding signal intensity (CaBem1-D1): ≤ 0
- SPOT peptide array binding signal intensity (CaBzz1-D1): 35
- SPOT peptide array binding signal intensity (CaBzz1-D2): 22
- SPOT peptide array binding signal intensity (CaCyk3): 5
- SPOT peptide array binding signal intensity (CaFus1): 727
- SPOT peptide array binding signal intensity (CaHof1): ≤ 0
- SPOT peptide array binding signal intensity (CaHse1): 42.8
- SPOT peptide array binding signal intensity (CaLsb1): 0.5
- SPOT peptide array binding signal intensity (CaLsb4): 59.5
- SPOT peptide array binding signal intensity (CaMyo5): 0.25
- SPOT peptide array binding signal intensity (CaNbp2): 402
- SPOT peptide array binding signal intensity (CaRvs167): 5.67
- SPOT peptide array binding signal intensity (CaRvs167-3): 34.2
- SPOT peptide array binding signal intensity (CaSho1): 664
- SPOT peptide array binding signal intensity (CaSla1-D1-D2): 5.5
- SPOT peptide array binding signal intensity (CaSla1-D3): ≤ 0
- SPOT peptide array binding signal intensity (ScAbp1): 19
- SPOT peptide array binding signal intensity (ScBbc1): 5.75
- SPOT peptide array binding signal intensity (ScBem1-D1): 2
- SPOT peptide array binding signal intensity (ScBzz1-D1): 5.5
- SPOT peptide array binding signal intensity (ScBzz1-D2): 2.5
- SPOT peptide array binding signal intensity (ScCyk3): 311
- SPOT peptide array binding signal intensity (ScFus1): 224
- SPOT peptide array binding signal intensity (ScHof1): ≤ 0
- SPOT peptide array binding signal intensity (ScHse1): 2010
- SPOT peptide array binding signal intensity (ScLsb1): ≤ 0
- SPOT peptide array binding signal intensity (ScLsb2): 7.5
- SPOT peptide array binding signal intensity (ScLsb3): 54
- SPOT peptide array binding signal intensity (ScLsb4): ≤ 0
- SPOT peptide array binding signal intensity (ScMyo3): 3
- SPOT peptide array binding signal intensity (ScMyo5): 1.5
- SPOT peptide array binding signal intensity (ScNbp2): 230
- SPOT peptide array binding signal intensity (ScPex13): 1
- SPOT peptide array binding signal intensity (ScRvs167): 7.67
- SPOT peptide array binding signal intensity (ScSho1): 512
- SPOT peptide array binding signal intensity (ScSla1-D1-D2): 56.5
- SPOT peptide array binding signal intensity (ScSla1-D3): ≤ 0
- SPOT peptide array binding signal intensity (SpAbp1-D1): 420
- SPOT peptide array binding signal intensity (SpBbc1): ≤ 0
- SPOT peptide array binding signal intensity (SpBzz1-D1): 27
- SPOT peptide array binding signal intensity (SpBzz1-D2): ≤ 0
- SPOT peptide array binding signal intensity (SpCyk3): 3
- SPOT peptide array binding signal intensity (SpHof1): 54
- SPOT peptide array binding signal intensity (SpHof1-2): 2.75
- SPOT peptide array binding signal intensity (SpHof1-3): 586
- SPOT peptide array binding signal intensity (SpHse1): 844
- SPOT peptide array binding signal intensity (SpLsb1): 0.5
- SPOT peptide array binding signal intensity (SpLsb4): 8.5
- SPOT peptide array binding signal intensity (SpMyo1): 2.5
- SPOT peptide array binding signal intensity (SpNbp2): 418
- SPOT peptide array binding signal intensity (SpPex13): 6.5
- SPOT peptide array binding signal intensity (SpRvs167): ≤ 0
- SPOT peptide array binding signal intensity (SpSla1-D1-D2): ≤ 0
- SPOT peptide array binding signal intensity (SpSla1-D3): 4

Binder: RKLRTVPGVPLIHLT
- SPOT peptide array binding signal intensity (AgAbp1): 13
- SPOT peptide array binding signal intensity (AgBbc1): 40.8
- SPOT peptide array binding signal intensity (AgBem1-D1): 41
- SPOT peptide array binding signal intensity (AgBzz1-D1): 8
- SPOT peptide array binding signal intensity (AgBzz1-D2): 16
- SPOT peptide array binding signal intensity (AgCyk3): 0.5
- SPOT peptide array binding signal intensity (AgFus1): 53.5
- SPOT peptide array binding signal intensity (AgHof1): 34.5
- SPOT peptide array binding signal intensity (AgHse1): 19.5
- SPOT peptide array binding signal intensity (AgLsb1): 2
- SPOT peptide array binding signal intensity (AgLsb4): 18
- SPOT peptide array binding signal intensity (AgMyo5): ≤ 0
- SPOT peptide array binding signal intensity (AgNbp2): 934
- SPOT peptide array binding signal intensity (AgRvs167): 2
- SPOT peptide array binding signal intensity (AgSho1): ≤ 0
- SPOT peptide array binding signal intensity (AgSla1-D1-D2): ≤ 0
- SPOT peptide array binding signal intensity (AgSla1-D3): 0.25
- SPOT peptide array binding signal intensity (CaAbp1-D1): 224
- SPOT peptide array binding signal intensity (CaAbp1-D2): 83
- SPOT peptide array binding signal intensity (CaBbc1): 171
- SPOT peptide array binding signal intensity (CaBem1-D1): 1
- SPOT peptide array binding signal intensity (CaBzz1-D1): 104
- SPOT peptide array binding signal intensity (CaBzz1-D2): 90
- SPOT peptide array binding signal intensity (CaCyk3): 17
- SPOT peptide array binding signal intensity (CaFus1): 147
- SPOT peptide array binding signal intensity (CaHof1): 0.5
- SPOT peptide array binding signal intensity (CaHse1): 1.25
- SPOT peptide array binding signal intensity (CaLsb1): ≤ 0
- SPOT peptide array binding signal intensity (CaLsb4): 73
- SPOT peptide array binding signal intensity (CaMyo5): 0.25
